From PubChem BioAssay (NCATS)
Inconclusive results are not listed. Activity calls are given as the source filed them. The call rests on the fitted dose curve; in most records, active means well fitted cell-killing curve with a large enough effect; inconclusive means small, poorly fitted or top-dose-only effect, or effect the other way; inactive means flat fitted curve, though single readings scatter. Where a SMILES comes first, the peptide text is derived from it.

Legend:
Assay in all cases: Primary qHTS to identify gynecologic anti-cancer compounds using libraries of approved drugs and bioactive compounds (AID 1345084); further: nearly all actives have a fitted effect of over 55% in size
Details in all cases: Gynecologic cancer cell panel viability, ATPlite luminescence, 48 h; series mostly up to 57.5 µM
OV90 = tested on: OV90
Outline: (§1)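 ATP-based viability (ATPlite), 1,000 cells/well, 16 h pre-incubation, 48 h compound at 37 C, 5% CO2, 15 min RT before read.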

PA-1 = tested on: PA-1
Outline: as §1

SKOV3 = tested on: SKOV3
Outline: as §1

Tov-21-G = tested on: Tov-21-G
Outline: as §1

Tov112D = tested on: Tov112D
Outline: as §1
On the % scale 0 is the no-effect control and ±100 the full control effect.

CC1=C(CC/C(C)=C/C(=O)O)[C@@]2(C)CCCC(C)(C)C2CC1=O (stereo not given in full)
inactive: Potency (OV90) | Potency (PA-1) | Potency (SKOV3) | Potency (Tov-21-G) | Potency (Tov112D)

CC1=CCC[C@@H]2[C@@](C)(CCc3ccoc3)[C@H](C(=O)O)CC[C@@]12C
inactive: Potency (OV90) | Potency (PA-1) | Potency (SKOV3) | Potency (Tov-21-G) | Potency (Tov112D)

N[C@@H](CCNCc1ccc(Cl)cc1)C(=O)N1CCCCC1
inactive: Potency (OV90) | Potency (PA-1) | Potency (SKOV3) | Potency (Tov-21-G) | Potency (Tov112D)

COc1ccc(/C=C/C(=O)O[C@@H]2[C@@H](OC(C)=O)[C@@H](OC(C)=O)[C@H](O[C@H]3[C@@H]4C=CO[C@@H](O[C@@H]5O[C@H](CO)[C@@H](O)[C@H](O)[C@H]5O)[C@@H]4[C@@]4(CO)O[C@@H]34)O[C@H]2C)cc1
inactive: Potency (OV90) | Potency (PA-1) | Potency (SKOV3) | Potency (Tov-21-G) | Potency (Tov112D)

CSCC[C@H](NC(=O)[C@H](CO)NC(=O)[C@H](CCC(=O)O)NC(C)=O)C(=O)N[C@H](C=O)CC(=O)O (Ac-ESMD-aldehyde)
inactive: activity change, negative = cytotoxicity (OV90) -2.74% [at 11.6 µM] | activity change, negative = cytotoxicity (PA-1) -0.0533% [at 11.6 µM] | activity change, negative = cytotoxicity (SKOV3) 3.55% [at 11.6 µM] | activity change, negative = cytotoxicity (Tov-21-G) -0.444% [at 11.6 µM] | activity change, negative = cytotoxicity (Tov112D) 6.37% [at 11.6 µM]

CC(C)(O)c1ccc2c(c1)C(=O)C[C@H]1[C@](C)(C(=O)O)CCC[C@]21C
inactive: Potency (OV90) | Potency (PA-1) | Potency (SKOV3) | Potency (Tov-21-G) | Potency (Tov112D)

C/C(=C\CCC(C)C1CC(O)C2(C)C3CCC4C(C)(C)C(OC5OCC(O)C(O)C5O)CCC45CC35CC(O)C12C)C(=O)O (stereo not given)
inactive: Potency (OV90) | Potency (PA-1) | Potency (SKOV3) | Potency (Tov-21-G) | Potency (Tov112D)
